The values that follow come from PubChem BioAssay (Tox21).

The structures appear in SMILES notation. Active and inactive are the calls of the source. Calls follow the shape of the full dose curve.
% is scaled to controls: 0 for no effect and ±100 for the full control effect.

Thyrotropin-releasing hormone receptor (Homo sapiens), sequence (P34981 whole entry, looked up): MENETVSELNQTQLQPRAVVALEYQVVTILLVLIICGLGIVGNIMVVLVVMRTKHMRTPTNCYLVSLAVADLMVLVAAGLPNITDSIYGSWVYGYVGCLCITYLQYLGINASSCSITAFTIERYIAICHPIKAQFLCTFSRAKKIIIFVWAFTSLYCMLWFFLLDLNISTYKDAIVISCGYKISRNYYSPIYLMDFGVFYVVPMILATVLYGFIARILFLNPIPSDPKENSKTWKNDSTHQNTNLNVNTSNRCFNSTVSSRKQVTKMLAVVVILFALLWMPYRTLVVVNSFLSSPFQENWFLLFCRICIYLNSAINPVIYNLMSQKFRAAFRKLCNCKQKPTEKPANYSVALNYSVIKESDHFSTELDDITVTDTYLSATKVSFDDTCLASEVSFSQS

This test has as its target Thyrotropin-releasing hormone receptor (Homo sapiens) (UniProt P34981). Put plainly: qHTS assay to identify small molecule agonists of the thyrotropin-releasing hormone receptor (TRHR) signaling pathway (AID 1346891).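 Also: HEK293 cells expressing TRHR with calcium dye readout.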 The following applies: TRHR-HEK293 calcium fluorescence, agonist mode; series mostly up to 57.6 µM; activation: at the top concentration. From the text:
National Center for Advancing Translational Sciences [NCATS] NIH Chemical Genomics Center [NCGC] U.S. Environmental Protection Agency [EPA] National Institutes of Environmental Health Sciences [NIEHS] National Toxicology Program [NTP] Assay overview: Thyrotropin-releasing hormone (TRH) receptor (TRHR) is a G-protein-coupled receptor which binds the tripeptide thyrotropin releasing hormone. TRHR is found in the brain and, when bound by TRH, acts (through phospholipase C) to increase intracellular inositol trisphosphate. It plays a crucial role in the anterior pituitary where it controls the synthesis and secretion of thyroid stimulating hormone and prolactin. The TRHR-Hek293 assay is a cell-based assay, and it has the potential to screen G protein-coupled receptors. A compound/drug can either activate (agonist) or suppress (antagonist) GPCRs that can be monitored by levels of intracellular calcium. Using this assay, the Tox21 10K compound library was screened to identify potential TRHR agonists.
Assay Protocol Summary: The TRHR-Hek293 cells were dispensed at 1500cells/4uL/well in 1536-well black-clear bottom plates using a Multidrop dispenser. After the assay plates were incubated at a 37 C/5% CO2 incubator for 18 hours, 4 uL of Dye-Loading Solution was added to each well. The plates were incubated at 37 C for 2 hours. For agonist mode, 23 nL of compounds dissolved in DMSO, positive controls or DMSO only was transferred to the assay plate by a pin tool. The fluorescence intensity in the plates was measured using FDSS 7000EX kinetic plate reader for 3 min at 1 sec intervals. Each test compound was measured at 15 concentrations and in triplicates.
(In general: In qHTS, concentration-response curves come from the screen itself.)
For the compound `C1CCC(C2CCCCC2)CC1`, the “activation” value is 0.0541% (inactive).
Take `CCC(=O)c1ccccc1`: the “activation” value was -0.329% (inactive).
Regarding `CNC(=O)Oc1ccccc1C1OCCO1`, the “activation” value is -0.005% (inactive).
As for `CC(C)CC#N`, the “activation” value was -0.0113% (inactive).
`COc1cc(OC)nc(Sc2cccc(Cl)c2C(=O)O)n1`: the “activation” value is -0.0571% (inactive).
The value for `CNC(=O)N(C)c1nc2ccccc2s1` was -0.307% (inactive); that for `CN1CCC(O)(c2ccc(F)cc2)C(C(=O)c2ccc(F)cc2)C1` (stereo not given) was 0.65% [at 26.5 µM] (inactive); that for `CCC1(c2ccccc2)C(=O)NC(=O)NC1=O` was -0.599% (inactive).
The value for `CCOP(=S)(OCC)Oc1ncn(-c2ccccc2)n1` was -0.0746% (inactive); that for `CC1CN1P(=O)(N1CC1C)N1CC1C` (stereo not given) was -0.0407% (inactive).
As for `COc1cccc2c1cc([N+](=O)[O-])c1c(C(=O)O)cc3c(c12)OCO3`, the “activation” value was -0.0725% (inactive).
`COCC(=O)N(c1c(C)cccc1C)N1CCOC1=O`: the “activation” value was 0.044% (inactive).
The same measure for `CCOC(=O)/C=C(C)/C=C/C[C@@H](C)CCCC(C)C`: 0.186% (inactive); for `Nc1n[nH]c(N)n1`: 0.0603% (inactive).
For `CC(C)(C)OC(=O)c1ncn2c1[C@@H]1CCCN1C(=O)c1c(Br)cccc1-2`, the “activation” value is -0.15% [at 26.5 µM] (inactive).
`CC(CC(C#N)(c1ccccc1)c1ccccc1)N(C)C` (stereo not given): the “activation” value is -0.198% (inactive).
`O=C1CN=C(c2ccccc2)c2cc([N+](=O)[O-])ccc2N1`: the “activation” value is 0.0374% [at 26.5 µM] (inactive).
On to `COP(=S)(OC)Oc1ccc(S(N)(=O)=O)cc1`, for which the “activation” value is -0.0946% [at 26.5 µM] (inactive).
On to `CC1(C(=O)Nc2ccc(O)c(Cl)c2Cl)CCCCC1`, for which the “activation” value was -0.167% (inactive).
The same measure for `CC(C1CC1)C(O)(Cn1cncn1)c1ccc(Cl)cc1` (stereo not given): -0.105% (inactive); for `COC(=O)c1c(C(F)F)nc(C(F)(F)F)c(C2=NCCS2)c1CC(C)C`: -0.0655% (inactive); for `NC(=O)c1cc([N+](=O)[O-])cc([N+](=O)[O-])c1`: 0.0832% [at 26.5 µM] (inactive).
Take `CCSC(=O)N(CC)C1CCCCC1`: the “activation” value was 0.233% (inactive).
With `Fc1ccc(C2(Cn3cncn3)OC2c2ccccc2Cl)cc1` (stereo not given), the “activation” value was -1.18% (inactive).
For the compound `COc1cc2c(cc1OC)[C@@]13CCN4CC5=CCO[C@H]6CC(=O)N2[C@H]1[C@H]6[C@H]5C[C@H]43`, the “activation” value was 0.666% (inactive).
Regarding `CCc1cc2c(s1)-n1c(C)nnc1CN=C2c1ccccc1Cl`, the “activation” value was -0.407% [at 26.5 µM] (inactive).
The value for `NC1=NC(=O)C(c2ccccc2)O1` (stereo not given) was -0.0472% [at 26.5 µM] (inactive).
The same measure for `CNC(=O)O/N=C(\C)SC`: -0.36% (inactive); for `CC1=C(C(=O)O)N2C(=O)[C@@H](N)[C@H]2SC1`: -0.183% [at 11.8 µM] (inactive).
On to `BrCCCCCCBr`, for which the “activation” value was -0.745% (inactive).
As to `CCC(=O)C(CCN(C)C)(c1ccccc1)c1ccccc1`, the “activation” value was -0.0479% [at 26.5 µM] (inactive).
On to `C=C(C)CN(CC)c1c([N+](=O)[O-])cc(C(F)(F)F)cc1[N+](=O)[O-]`, for which the “activation” value is 0.0214% (inactive).
Consider `CC(C)COP(=O)(OCC(C)C)OCC(C)C`, for which the “activation” value is 0.697% (inactive).
The value for `OC(c1ccc(F)cc1)(c1cncnc1)c1ccccc1Cl` (stereo not given) was 0.63% (inactive).
For `Nc1c(Br)cc([N+](=O)[O-])cc1[N+](=O)[O-]`, the “activation” value is 0.456% (inactive).
As for `N#CCBr`, the “activation” value is -0.49% (inactive).
The same measure for `CC(C)CC(N(C)C)C1(c2ccc(Cl)cc2)CCC1` (stereo not given): 0.305% [at 26.5 µM] (inactive).
The same measure for `O=c1oc2ccccc2c(O)c1C1CCCc2ccccc21` (stereo not given): 0.456% (inactive); for `COc1cc(OC)nc(Oc2cccc(Oc3nc(OC)cc(OC)n3)c2C(=O)O)n1`: 0.0824% (inactive).
As for `COC(=O)C(c1ccccc1)C1CCCCN1` (stereo not given), the “activation” value was 0.0729% (inactive).
